DT40 TDP1 no CPT: qHTS for Inhibitors of human tyrosyl-DNA phosphodiesterase 1 (TDP1): qHTS in cells in absence of CPT; DT40 Tdp1-/- hTDP1 cells, no CPT, ATP luminescence, 48 h; Potency, µM (titrated, usually from 46.2 µM), for inactives: at the highest dose activity change, negative = growth inhibition, usual class: inhibitors; 15% of 420,000 active; also: nearly all actives have a fitted effect of over 55% in size
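Compound effects on proliferation are scored in DT40 Tdp1-/-;hTDP1 cells in the absence of CPT. ATP levels (CellTiter-Glo luminescence) are recorded after a ≥48 hr, 37 °C incubation.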
TDP1 cell CPT: growth inhibition of DT40 Tdp1-/-;hTDP1 cells with camptothecin (screen for TDP1 inhibitors) | chicken DT40 Tdp1-/-;hTDP1 cells + 20 nM CPT, ATP luminescence, 48 h | Potency, µM (series often up to 46.2 µM), without a hit: top-dose activity change, negative = growth inhibition, usual class: inhibitors | 12% of 420,000 active; also: nearly all actives have a fitted effect of over 55% in size
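Cell growth measured by CellTiter-Glo luminescence after a minimum 48 h, 37 C compound exposure with 20 nM CPT in Tdp1-knockout DT40 cells stably expressing hTDP1, seeded 400/well; qHTS titration format.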
ALOX12 inh: blocks human arachidonate 12S-lipoxygenase; purified 12hLO, xylenol orange hydroperoxide absorbance; Potency, µM (top dose mostly 108 µM), for the others: at the highest dose activity change, negative = inhibition, usual class: inhibitors; 1.1% of 580,000 active; AID 1671190
Target sequence (P18054 whole entry, looked up): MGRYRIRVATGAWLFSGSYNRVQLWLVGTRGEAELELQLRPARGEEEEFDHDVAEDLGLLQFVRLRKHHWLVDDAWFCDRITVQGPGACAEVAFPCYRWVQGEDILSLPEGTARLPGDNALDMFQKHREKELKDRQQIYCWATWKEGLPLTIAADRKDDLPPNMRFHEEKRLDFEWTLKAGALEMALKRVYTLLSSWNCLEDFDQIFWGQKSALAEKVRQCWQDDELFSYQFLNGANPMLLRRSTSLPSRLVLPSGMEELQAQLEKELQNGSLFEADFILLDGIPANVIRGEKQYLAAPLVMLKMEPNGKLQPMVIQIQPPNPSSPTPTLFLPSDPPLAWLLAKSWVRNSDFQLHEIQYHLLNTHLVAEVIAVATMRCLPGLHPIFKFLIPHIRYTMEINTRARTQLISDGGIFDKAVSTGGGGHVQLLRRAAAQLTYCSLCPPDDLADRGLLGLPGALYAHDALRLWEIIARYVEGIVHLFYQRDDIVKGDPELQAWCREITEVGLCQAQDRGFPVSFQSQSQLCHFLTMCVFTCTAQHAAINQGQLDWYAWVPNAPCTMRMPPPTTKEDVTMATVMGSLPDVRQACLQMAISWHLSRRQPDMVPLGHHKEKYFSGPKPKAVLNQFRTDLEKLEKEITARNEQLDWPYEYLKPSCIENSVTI
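Purified human 12hLO at 150 nM in 25 mM Hepes, 0.01% Triton X-100, pH 7.0, preincubated 15 min at room temperature with compound. Reaction started with 40 uM arachidonic acid, 30 min at room temperature. Hydroperoxide measured by Fe-xylenol orange, 573/405 nm absorbance ratio.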
ELG1 DNA repair: inhibitors of ELG1-dependent DNA repair in HEK293T cells; HEK293T ELG1-luciferase reporter, luminescence, 16 h; DNA damage induced by 5-fluorouridine; 2.3% of 330,000 active; Potency, µM (highest dose often 46.1 µM), for inactives: top-dose activity change, negative = inhibition, most hits filed as inhibitors; also: nearly all actives have a fitted effect of over 55% in size
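5-Fluorouridine DNA damage + compound/DMSO, 2,000 cells/well, 16 h, 37 °C/5% CO2. ONE-Glo, 30 min RT, luminescence. Readout = decrease in reporter signal.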
RORgamma inh: inhibitors of mouse ROR gamma transcriptional activity; P51450; Potency, µM (doses to about 53.6 µM), for inactives: at the highest dose activity change, negative = inhibition, usual class: inhibitors; Drosophila S2 Gal4-RORgamma UAS-luciferase reporter, 20 h; AID 2551; 5.4% of 310,000 active; also: nearly all actives have a fitted effect of over 60% in size
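ROR gamma transcriptional activity was tracked as Gal4-UAS luciferase output in stably transfected Drosophila Schneider cells, with compound added 1 hr before 700 uM copper sulfate induction and a 20 hr ambient-temperature incubation.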
Gal4-VP16 FLuc: counter-screen for ROR gamma inhibitors: Gal4-VP16 reporter | Drosophila S2 Gal4-VP16 UAS-luciferase, luminescence, 20 h | Potency, µM (highest dose often 53.6 µM), without a hit: top-dose activity, negative = inhibition, hits mostly inhibitors | 3.5% of 310,000 active | AID 2546;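 also: Gal4-VP16 expression switched on by copper sulfate through the metallothionein promoter; nearly all actives have a fitted effect of over 50% in size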
* marks the source's active call; other numbers are inactive results; ? = inconclusive; nt = not tested or not shown; [ ] = remark or other dose. Only some compounds are listed: those with a hit (about 15% of all), similar ones and a draw of the others. Calls follow the shape of the dose curve; as a rule, active = well fitted curve in the direction sought with a large enough effect; inconclusive = small, poorly fitted or top-dose-only effect, or another doubt; inactive = no such curve, though single readings can be large; an effect the other way counts as inactive or inconclusive. % is scaled to controls: 0 for no effect and ±100 for the full control effect; potency is read from the fitted curve at half-maximal effect.

SMILES | DT40 TDP1 no CPT | TDP1 cell CPT | ALOX12 inh | ELG1 DNA repair | RORgamma inh | Gal4-VP16 FLuc
CSc1ccc(C(=O)C2CCCN(S(=O)(=O)N(C)C)C2)cc1 (stereo not given) | ? | 7.0% | 4.9% | ? | 28.6% | -1.4%
NC(=O)c1cc(-c2ccccc2)nc2ccc(Br)cc12 | 4.1% | 9.3% | ? | -3.4% | -20.2% | 1.8%
COc1ccc(C(C)=O)cc1COc1cccnc1[N+](=O)[O-] | 16.4µM* | ? | -9.8% | ? | -32.1% | -0.4%
CCOc1cc(C#N)c(NC(=O)c2ccc(F)cc2)cc1OCC | nt | nt | 11.2% | nt | nt | nt
CC(C)(C)CC(=O)Nc1nc2c(s1)C[C@@H]1[C@](C)(CO)[C@H](O)CC[C@@]1(C)[C@@H]2CC(=O)NCCN1CCOCC1 | nt | nt | 26.4% | nt | nt | nt
CCN(CC(=O)Nc1c(F)cccc1F)C(=O)c1cc(-c2cccs2)nn1-c1ccccc1 | 18.4µM* | ? | 6.3% | ? | nt | nt
C[C@@H](NC(=O)c1nc[nH]c1C(=O)N[C@@H](CCCCNC(=O)OC(C)(C)C)C(=O)OC(C)(C)C)c1ccccc1 | -94.3% | ? | -13.2% | ? | 15.5% | -10.9%
COc1ccccc1/C=N/NC(=O)c1nnn(-c2nonc2N)c1-c1cccs1 | -15.4% | 23.1µM* | nt | 24.3% | 0.0% | -8.0%
O=c1c2ccccc2nc2c3ccccc3c(NCc3cccnc3)nn12 | 6.0% | 6.1% | 4.4% | ? | -0.1% | -10.0%
COc1ccc(NC(=O)c2cccc(N3C(=O)C4CC=C(C)CC4C3=O)c2)c(OC)c1 (stereo not given) | 11.6µM* | ? | -18.6% | ? | 8.5% | -8.1%
CC(C)(C)C1C/C(=C/c2ccccn2)C(=O)/C(=C/c2ccccn2)C1 (stereo not given) | 0.517µM* | 0.92µM* | nt | ? | 5.62µM* | ?
COCCOc1ccc2c(n1)CCN(C(=O)NC1CCCC1)C2 | nt | nt | 45.6% | nt | nt | nt
Cc1cc(C)nc(NN2C(=O)/C(=C/c3ccccc3)SC2=S)n1 | ? | -25.5% | -5.2% | 16.3% | 12.6µM* | -11.6%
COc1ccc(S(=O)(=O)N2CCCC(Cn3c(C4CC4)nc4cccnc43)C2)cc1 (stereo not given) | nt | nt | 20.9% | nt | nt | nt
C(=N\Nc1nncc2ccccc12)/c1ccccc1 | -20.0% | -3.9% | -17.7% | ? | -26.0% | -3.3%
COc1cccc(C2=CC(c3ccc(OC)c(OC)c3OC)n3ncnc3N2)c1 (stereo not given) | ? | ? | 9.3% | nt | nt | nt
CCC(=O)Nc1ccc(-c2csc(NCCOC)n2)cc1 | nt | nt | 14.1µM* | nt | nt | nt
CN1C(C(=O)c2ccccc2)=C(OC(=O)c2ccc(Br)cc2)c2ccccc2S1(=O)=O | 20.6µM* | ? | -3.0% | nt | nt | nt
CCN(CC)CCCNc1nc2ccccc2c2nc(-c3ccncc3)nn12 | 20.6µM* | ? | -5.5% | 0.2% | -15.1% | -9.2%
C[n+]1ccc(/C=C/c2ccc([N+](C)(C)C)cc2)c2ccccc21 | 0.159µM* | 0.141µM* | nt | nt | nt | nt
Cc1oc2c(c1C(=O)NC1CCCC1)CN(Cc1ccc(F)cc1)CC2 | nt | nt | 12.6µM* | nt | nt | nt
O=C1/C(=C/N(C(=O)c2ccco2)c2ccc(Cl)cc2)Sc2ccccc21 | 16.4µM* | 23.1µM* | nt | ? | ? | ?
CCC1CCc2c(sc(NC(=O)CCC(=O)O)c2C(=O)Nc2ccccc2C)C1 (stereo not given) | nt | nt | 3.6% | nt | nt | nt
NC(=S)NN=Cc1nccc2c(C(F)(F)F)cccc12 | 0.731µM* | 0.517µM* | ? | nt | nt | nt
COc1cc(NC(=O)c2cc(Cl)ccc2Cl)ccc1-c1cc2ccccc2oc1=O | -27.9% | ? | 21.4% | ? | 0.6% | -8.7%
Cc1cc2nc(-c3ccc(SCC(=O)Nc4ccc5c(c4)OCCO5)nc3)[nH]c2cc1C | 23.1µM* | 23.1µM* | -8.7% | ? | -43.4% | ?
